In PubChem BioAssay AID588397 (National Center for Advancing Translational Sciences (NCATS), 2011):
Hit rate of the full screen: of about 1,300 compounds, about 1,000 (77%) were called active. Not shown: some 7% with an inconclusive outcome. Calls come from the whole dose curve; as a rule, active = well fitted inhibition curve with a large enough effect; inconclusive = small, poorly fitted or top-dose-only effect; inactive = no such curve, though single readings can be large or run the other way. So high a share suggests a set chosen from earlier hits. The list shows a part of the results.

Assay: qHTS of small molecules that selectively kill Giardia lamblia: Hit Validation.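 Note: viability measured as ATP content by luminescence so killing lowers signal; trophozoites exposed to compounds for 48 h anaerobically at 37 °C; nearly all actives have a fitted effect of over 65% in size.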
Conditions: Giardia lamblia trophozoite viability, dose-response; series mostly up to 38.3 µM; activity change, negative = killing: at the top concentration
How it was run: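 Anaerobic 48 hrs incubation at 37 deg C of 100 trophozoites/well with test compounds; ATPLite 1-Step luminescence, 15-30 min RT, reports cellular ATP as viability.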
% is set by controls: 0 for no effect and ±100 for the full control effect; potency is the fitted concentration of half-maximal effect.

SMILES | Potency | activity change, negative = killing
Cc1nc2ccccc2n1/N=C/c1ccc([N+](=O)[O-])s1 | 1.63 µM (active) | –
O=C(Nc1ccc(N2CCN(Cc3ccccc3F)CC2)cc1)c1ccc([N+](=O)[O-])o1 | 1.16 µM (active) | –
CCN(CC)CCNC(=O)c1ccc(NC(=O)COc2ccc3c(c2)CCC3)cc1 | – | -8.63% (inactive)
Cc1c(Br)c([N+](=O)[O-])nn1C(C)C(=O)Nc1ccc2c(c1)OCO2 (stereo not drawn) | 1.16 µM (active) | –
COc1ccc(NC(=O)C(c2ccc(Cl)cc2)C(C)C)cn1 (stereo not drawn) | – | -25.3% (inactive)
Cc1csc(NC(=O)CSc2nc3[nH]c(=O)cc(O)c3s2)n1 | 1.03 µM (active) | –
O=[N+]([O-])c1ccc(/C=[N+](\[O-])CCO)o1 | 1.16 µM (active) | –
COC(=O)Nc1nc2ccc(SC(C)C)cc2[nH]1 | 0.365 µM (active) | –
Cn1nc(-c2ccncc2)nc2c(=O)n(C)c(=O)nc1-2 | 1.16 µM (active) | –
CC(=O)N1CCc2c(sc(NC(=O)c3ccc([N+](=O)[O-])o3)c2C#N)C1 | 1.16 µM (active) | –
CCOC(=O)c1nc(C(=O)NCc2ccc(C)cc2)nc2ccccc12 | 7.29 µM (active) | –
CC1CS(=O)(=O)CCN1N=Cc1ccc([N+](=O)[O-])o1 (stereo not drawn) | 0.365 µM (active) | –
Cc1ccc(SCCNC(=O)c2ccccc2F)cc1 | – | -19.2% (inactive)
Nc1c(Cl)cc(C2=NCCn3c2c2ccc(C(F)(F)F)cc2[n+]3[O-])cc1Cl | 0.163 µM (active) | –
Cc1cc(=O)oc2cc(O)c(N=Nc3ccccc3)cc12 | 1.03 µM (active) | –
O=C(Nc1ccc(-c2cn3ccccc3n2)cc1)c1ccco1 | 8.18 µM (active) | –
CC(=O)OCCSc1c(-c2ccccc2)c2cc(Cl)ccc2[nH]c1=O | – | -2.52% (inactive)
Cc1nn(-c2nc3ccccc3[nH]2)c(=O)c2ccccc12 | 0.23 µM (active) | –
O=C(Nc1ccccc1N1CCN(C(=O)c2ccccc2)CC1)c1ccc([N+](=O)[O-])o1 | 0.818 µM (active) | –
COc1ccc(Cn2ccnc2SCC(=O)NC2CCCC2)cc1 | – | -1.53% (inactive)
COc1cccc(CNCc2cccc(Br)c2)c1OC | – | 7.37% (inactive)
Cc1ccc(-c2cnc3cc(C)nn3c2)cc1 | 5.79 µM (active) | –
CC(Oc1ccccc1)C(=O)Nc1nnc(S(=O)(=O)N2CCCCC2)s1 (stereo not drawn) | 3.65 µM (active) | –
COc1cc2sc3cc(NCCCN4CCOCC4)ccc3c(=O)c2cc1OC | 5.16 µM (active) | –

SMILES | Potency | activity change, negative = killing
CCN(CC)C(=O)Cn1cc([N+](=O)[O-])cc1[N+](=O)[O-] | 0.46 µM (active) | –
N#Cc1c(Nc2ccccc2)[n+]([O-])c2ccc(Cl)cc2[n+]1[O-] | 1.63 µM (active) | –
O=[N+]([O-])c1ccc(Oc2cccc(Br)c2)c2ccncc12 | 2.05 µM (active) | –
CCOc1ccc(-n2c(C)c(C(C)=O)c3cc(O)ccc32)cc1 | – | 5.94% (inactive)
c1cc(-c2cc3cc(N4CCOCC4)ccc3o2)cs1 | 2.05 µM (active) | –
Cc1cc(C)cc(NC(=O)Cn2c(=O)oc3cc(S(=O)(=O)N4CCC(C)CC4)ccc32)c1 | – | -17.3% (inactive)
Cc1onc(-c2ccccc2)c1C(=O)N(Cc1ccccc1)C(C)C | – | -12.6% (inactive)
O=C(COc1cccnc1[N+](=O)[O-])Nc1c(Cl)cccc1Cl | 3.26 µM (active) | –
COC(=O)c1c(NC(=O)c2ccc([N+](=O)[O-])o2)sc2c1CCN(C(C)C)C2 | 0.818 µM (active) | –
O=C(Cc1cccs1)N/N=C\c1ccc([N+](=O)[O-])s1 | 2.9 µM (active) | –
CCc1ccc(-c2nc3c(=O)n(C)c(=O)nc-3n(CC)n2)cc1 | 0.183 µM (active) | –
Nc1nonc1OCCN1CCN(c2ccc([N+](=O)[O-])c3cccnc23)CC1 | 1.83 µM (active) | –
COc1ccc(OC)c(NC(=O)N2CCc3ccccc3C2)c1 | – | -4.77% (inactive)
COc1cc(SC)ccc1C(=O)Nc1nc2ccccc2[nH]1 | 0.146 µM (active) | –
CC(=O)N1CCN(c2ccc(S(C)(=O)=O)cc2[N+](=O)[O-])CC1 | 1.03 µM (active) | –
CN=c1scc(-c2ccccc2F)n1/N=C(\C)c1cccnc1 | 4.1 µM (active) | –
Cc1onc(-c2ccccc2)c1NC(=O)N(Cc1ccccc1)C(C)C | – | 11.7% (inactive)
O=c1c([N+](=O)[O-])cc(C(F)(F)F)cn1Cc1c(Cl)cccc1Cl | 1.3 µM (active) | –
COc1ccc(-c2cc3ccccc3oc2=O)cc1NC(=O)c1ccc([N+](=O)[O-])o1 | 0.729 µM (active) | –
CS(=O)(=O)N1CCN(c2ccc(NC(=O)c3ccc([N+](=O)[O-])o3)cc2)CC1 | 0.579 µM (active) | –
CCC(=O)N1CCN(c2ccc(NC(=O)c3ccc([N+](=O)[O-])o3)cc2)CC1 | 0.918 µM (active) | –
COc1cccc(NC(=O)COc2cccnc2[N+](=O)[O-])c1 | 4.6 µM (active) | –
CC(=O)OCc1c(COC(C)=O)[n+](=O)c2ccccc2n1[O-] | 5.79 µM (active) | –
COc1ccccc1S(=O)(=O)Cc1ccc(C(=O)NCC(OC)OC)o1 | – | 11.7% (inactive)

SMILES | Potency | activity change, negative = killing
O=c1sc(N2CCN(c3ccc(F)cc3)CC2)nc2ccsc12 | – | -23.9% (inactive)
Cc1ccc2nsnc2c1NC(=O)c1ccc([N+](=O)[O-])o1 | 3.26 µM (active) | –
Cn1ccsc1=NC(=O)c1ccc([N+](=O)[O-])o1 | 0.206 µM (active) | –
COc1ccc(C(C)=O)cc1COc1cccnc1[N+](=O)[O-] | 6.5 µM (active) | –
Cn1nc(N)c2c(-c3ccc(Cl)cc3)c(C#N)c(N)nc21 | 2.9 µM (active) | –
O=[N+]([O-])c1ccc(/C=N/Nc2nc(N3CCCCC3)nc(N3CCCCC3)n2)o1 | 1.16 µM (active) | –
NC(=O)c1c(NC(=O)CCCn2cnc([N+](=O)[O-])n2)sc2c1CCCC2 | 7.29 µM (active) | –
CC(C)(C)c1cc(C(=O)N/N=C/c2ccncc2)n[nH]1 | – | 16.6% (inactive)
COc1ccc2c(c1)[n+](=O)c(C(C)=O)c(C)n2[O-] | 4.1 µM (active) | –
CCc1ccccc1NC(=O)CSc1ccsc1[N+](=O)[O-] | 2.31 µM (active) | –
Cc1nonc1OCCn1c([N+](=O)[O-])cnc1C | 1.16 µM (active) | –
O=C(COc1cccnc1[N+](=O)[O-])Nc1ccc2c(c1)OCO2 | 5.16 µM (active) | –
Brc1ccc(CNc2nc3ccccc3n2CCN2CCCCC2)cc1 | 0.516 µM (active) | –
c1ccc(CCNc2ncnc3nc[nH]c23)cc1 | – | -21% (inactive)
COc1cccc(/C=C2\Oc3ccc(O)cc3C2=O)c1O | 3.26 µM (active) | –
O=C(CSc1nnc(NC(=O)c2ccccc2)s1)NCc1ccco1 | 4.6 µM (active) | –
O=C(CCc1ccccc1)Nc1ncc([N+](=O)[O-])s1 | 0.23 µM (active) | –
O=[N+]([O-])c1cc2cccnc2c2ncccc12 | 1.83 µM (active) | –
Cc1cc(N2CCN(C)CC2)nc2ccc(NC(=S)N3CCN(c4cccc(Cl)c4)CC3)cc12 | 1.16 µM (active) | –
O=[N+]([O-])c1cncn1CCN1CCOCC1 | 0.326 µM (active) | –
COc1ccc(CCNC(=O)C23CCC(C)(C(=O)C2=O)C3(C)C)cc1OC (stereo not drawn) | – | -8.09% (inactive)
O=C(Nc1ccccc1O)c1ccc([N+](=O)[O-])cc1 | 9.18 µM (active) | –
COc1ccc(-n2nc([N+](=O)[O-])c(=NC3CCN(Cc4ccccc4)CC3)n2O)cc1 | 0.729 µM (active) | –
COCCn1c(C)cc(/C=C2/SC(=O)N(C(C)C(=O)OC)C2=O)c1C (stereo not drawn) | 5.79 µM (active) | –

SMILES | Potency | activity change, negative = killing
O=C1S/C(=C\c2ccc(O)c([N+](=O)[O-])c2)C(=O)N1c1ccccc1Cl | 1.63 µM (active) | –
COc1ccc(-c2cn3cc([N+](=O)[O-])ccc3n2)cc1OC | 1.83 µM (active) | –
COC(=O)[C@@]12CCCCN1[C@H](c1ccc(-c3ccc(C(C)=O)cc3)cc1)[C@@H]1C(=O)N(C)C(=O)[C@@H]12 | – | -23.9% (inactive)
Cc1cc(C2=NNC(=NC3CC3)SC2)c(C)n1-c1ccccc1F | 1.45 µM (active) | –
CC(Oc1cccnc1[N+](=O)[O-])C(=O)Nc1ccc(F)cc1 (stereo not drawn) | 5.16 µM (active) | –
CCN(CC)CCOC(=O)c1ccc(N/C=C(/C#N)c2nc(-c3ccc4c(c3)OCO4)cs2)cc1 | 2.05 µM (active) | –
CCCOC(=O)/C(=C\c1ccc([N+](=O)[O-])o1)NC(=O)c1ccccc1 | 0.729 µM (active) | –
CCOC(=O)/C=C/[C@H]1CCc2cccc(Cl)c2O1 | – | -22.7% (inactive)
O=C(CCN1C(=O)c2ccccc2C1=O)Nc1ccccc1C(F)(F)F | – | 21% (inactive)
FC(F)(F)c1ccc2c(c1)N1CCCC1CN2 (stereo not drawn) | 1.45 µM (active) | –
Cc1ccc(CSc2nnc(Cn3c(=O)sc4ccccc43)n2C)cc1 | – | -21.4% (inactive)
COc1ccc(Cc2nnc(NC(=O)Nc3ccccc3F)s2)cc1OC | – | -18.3% (inactive)
CCn1cc(C(=O)NCCC(C)C)c(=O)c2cc(F)c(N3CCN(C(=O)c4ccco4)CC3)cc21 | – | -21.5% (inactive)
COc1ccc(NS(=O)(=O)c2ccc(C)cc2)c([N+](=O)[O-])c1 | 1.83 µM (active) | –
O=C(O)C1CCN(c2ccc([N+](=O)[O-])cc2[N+](=O)[O-])CC1 | 1.16 µM (active) | –
O=C(COc1cccnc1[N+](=O)[O-])NCc1ccc(F)cc1 | 5.16 µM (active) | –
Cc1cc2ncn(/N=C/c3ccc([N+](=O)[O-])s3)c2cc1C | 1.3 µM (active) | –
Cc1[nH]n(S(=O)(=O)c2ccccc2)c(=O)c1N=Nc1cccc(Cl)c1 | 4.6 µM (active) | –
COc1cc(N=c2c([N+](=O)[O-])nn(-c3ccc4c(c3)OCCO4)n2O)cc(OC)c1 | 5.16 µM (active) | –
Cc1c(Cl)cccc1NC(=O)CCCn1cnc([N+](=O)[O-])n1 | 4.1 µM (active) | –
COc1cc(C(=O)NC(=S)Nc2ccc(Cl)cn2)cc(OC)c1OC | – | -7.19% (inactive)
